Reference: PubChem BioAssay (NCATS)
Values joined by “and” are separate entries in the source; they are usually repeats but may differ in a detail not shown here. Equal entries are not always repeated. Records with an inconclusive call do not appear. Active and inactive are the calls of the source. Unless noted, calls follow the shape of the dose curve; as a rule, active = well fitted curve in the direction sought with a large enough effect; inconclusive = small, poorly fitted or top-dose-only effect, or another doubt; inactive = no such curve, though single readings can be large; an effect the other way counts as inactive or inconclusive.

Columns and labels:
[1] = target: Cellular tumor antigen p53 (Homo sapiens) (UniProt P04637); assay: Primary qHTS for small molecule compounds that upregulate eGFP-tagged delta133p53alpha (in N-terminal) cells. (AID 2060322); settings: NCI-H358 eGFP-delta133p53alpha fluorescence, 24 h; activation: active compounds read high;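 also: cells pre-induced with doxycycline then dosed without doxycycline; 0% = DMSO vehicle and 100% = reference activator; nearly all actives have a fitted effect of over 75% in size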
Cellular tumor antigen p53 (Homo sapiens), sequence (P04637 whole entry, looked up): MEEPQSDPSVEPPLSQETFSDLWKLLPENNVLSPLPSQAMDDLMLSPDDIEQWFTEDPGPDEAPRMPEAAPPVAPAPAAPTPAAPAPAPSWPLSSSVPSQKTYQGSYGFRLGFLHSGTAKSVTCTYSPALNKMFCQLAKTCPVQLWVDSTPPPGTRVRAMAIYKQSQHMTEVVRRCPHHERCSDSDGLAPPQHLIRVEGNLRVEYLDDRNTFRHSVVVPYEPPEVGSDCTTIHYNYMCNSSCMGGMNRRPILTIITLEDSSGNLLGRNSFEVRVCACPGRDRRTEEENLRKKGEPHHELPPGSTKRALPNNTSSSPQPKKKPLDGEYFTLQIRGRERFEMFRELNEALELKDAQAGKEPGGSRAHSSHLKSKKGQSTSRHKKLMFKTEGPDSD
In short: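 NCI-H358 cells pre-induced 24 h with 10 ng/ml doxycycline for eGFP-delta133p53alpha, plated dox-free and exposed 24 h at 37C to titrated compounds. Fixed, Hoechst-stained; gated GFP peak intensity by laser scanning cytometry, normalized to DMSO (0%) and 57.5 uM 5-azacytidine (100%).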

[2] = target: Aldehyde dehydrogenase, mitochondrial (Homo sapiens) (UniProt P05091); assay: qHTS for Inhibitors of the Aldehyde Dehydrogenase Family (ALDH2) Confirmatory screens (AID 2061303; active = well fitted inhibition curve with a large enough effect; title and protocol of this record describe different tests; also: nearly all actives have a fitted effect of over 45% in size; also: potency is read from the fitted curve at half-maximal effect); settings: ALDH inhibition qHTS; series mostly up to 45.4 µM
[3] = qHTS for Inhibitors of the Aldehyde Dehydrogenase Family (ALDH1A2, ALDH1A3, ALDH2, ALDH3A1) (AID 2061307); settings: ALDH inhibition qHTS; series mostly up to 50.3 µM; also: nearly all actives have a fitted effect of over 50% in size; as to Potency: test system not described further here; potency is read from the fitted curve at half-maximal effect
[4] = target: Aldehyde dehydrogenase, mitochondrial (Homo sapiens) (UniProt P05091); assay: qHTS for Inhibitors of the Aldehyde Dehydrogenase Family (ALDH2) Primary screen (AID 2061308); settings: ALDH2 enzyme inhibition qHTS, 1536-well; series mostly up to 56 µM; also: nearly all actives have a fitted effect of over 55% in size; also: potency is read from the fitted curve at half-maximal effect
[5] = target: Retinaldehyde dehydrogenase 3 (Homo sapiens) (UniProt P47895); assay: qHTS for Inhibitors of the Aldehyde Dehydrogenase Family (ALDH1A3) Confirmatory screens (AID 2061311); settings: ALDH inhibition qHTS; series mostly up to 46 µM; also: nearly all actives have a fitted effect of over 60% in size; also: potency is read from the fitted curve at half-maximal effect
[6] = target: Retinal dehydrogenase 2 (Homo sapiens) (UniProt O94788); assay: qHTS for Inhibitors of the Aldehyde Dehydrogenase Family (ALDH1A2) Confirmation screens (AID 2061314); settings: ALDH1A2 enzyme inhibition qHTS confirmation; series mostly up to 45.9 µM; also: nearly all actives have a fitted effect of over 65% in size; also: potency is read from the fitted curve at half-maximal effect
[7] = target: Retinaldehyde dehydrogenase 3 (Homo sapiens) (UniProt P47895); assay: qHTS for Inhibitors of the Aldehyde Dehydrogenase Family (ALDH1A3) Primary screen (AID 2061315); settings: ALDH inhibition qHTS; series mostly up to 56 µM; also: potency is read from the fitted curve at half-maximal effect
[8] = target: Aldehyde dehydrogenase 1A1 (Homo sapiens) (UniProt P00352); assay: qHTS for Inhibitors of the Aldehyde Dehydrogenase Family (ALDH1A1) Confirmatory screens (AID 2061316); settings: ALDH inhibition qHTS; series mostly up to 47.3 µM; also: nearly all actives have a fitted effect of over 65% in size; also: potency is read from the fitted curve at half-maximal effect
[9] = BET inhibitor-based combinations targeting novel dependencies in MECOM-rearranged (r) AML: SET-2 cell line (AID 2202231); settings: SET-2 AML cells viability, CellTiter-Glo luminescence, 48 h; viability: active compounds read low, concentration not given here; also: nearly all actives have a fitted effect of over 35% in size; also: potency is read from the fitted curve at half-maximal effect;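 as to viability: plate controls were DMSO treated cells for no effect and wells without cells for full effect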
In short: (§1)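 Readout: CellTiter-Glo luminescence. Exposure: 48 h, 11 concentrations, 500 cells/well. Metric: AUC and within-line Z-AUC after DMSO/empty-well normalization.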

[10] = BET inhibitor-based combinations targeting novel dependencies in MECOM-rearranged (r) AML: OCI-AML3 cell line (AID 2202232); settings: CellTiter-Glo luminescence, 48 h; Potency: OCI-AML3 viability; series mostly up to 46 µM; also: nearly all actives have a fitted effect of over 35% in size; also: potency is read from the fitted curve at half-maximal effect
In short: as §1

[11] = BET inhibitor-based combinations targeting novel dependencies in MECOM-rearranged (r) AML: MV-4-11 cell line (AID 2202233); settings: MV-4-11 AML viability, CellTiter-Glo luminescence, 48 h; series mostly up to 46 µM; also: nearly all actives have a fitted effect of over 45% in size; also: potency is read from the fitted curve at half-maximal effect
In short: (§2)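 Seeding density was 500 cells/well, and drug exposure lasted 48 hr under standard culture conditions. Read-out used CellTiter-Glo reagent with a 15 min room-temperature incubation before luminescence measurement; AUC and Z-AUC summarize the normalized responses.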

[12] = BET inhibitor-based combinations targeting novel dependencies in MECOM-rearranged (r) AML: HNT-34 cell line (AID 2202234); settings: HNT-34 AML viability, CellTiter-Glo luminescence, 48 h; series mostly up to 46 µM; also: nearly all actives have a fitted effect of over 35% in size; also: potency is read from the fitted curve at half-maximal effect
In short: as §2

[13] = BET inhibitor-based combinations targeting novel dependencies in MECOM-rearranged (r) AML: UCSD-AML1 cell line (AID 2202235); settings: UCSD-AML1 AML cells viability, CellTiter-Glo, 48 h; series mostly up to 46 µM; also: nearly all actives have a fitted effect of over 40% in size; also: potency is read from the fitted curve at half-maximal effect
In short: as §2

[14] = BET inhibitor-based combinations targeting novel dependencies in MECOM-rearranged (r) AML: AML-191 cell line (AID 2202236; also: nearly all actives have a fitted effect of over 35% in size; also: potency is read from the fitted curve at half-maximal effect); settings: AML-191 viability, CellTiter-Glo luminescence, 48 h; series mostly up to 46 µM
In short: as §1

[15] = BET inhibitor-based combinations targeting novel dependencies in MECOM-rearranged (r) AML: AML-194 cell line (AID 2202237; also: nearly all actives have a fitted effect of over 40% in size; also: potency is read from the fitted curve at half-maximal effect); settings: AML-194 (MECOM-r AML) viability, CellTiter-Glo, 48 h; series mostly up to 46 µM
In short: as §1

[16] = target: Retinaldehyde dehydrogenase 3 (Homo sapiens) (UniProt P47895); assay: qHTS for Inhibitors of the Aldehyde Dehydrogenase Family (ALDH1A3) Validation screen (AID 2061312); settings: ALDH1A3 enzyme inhibition qHTS validation, fluorescence; series mostly up to 84.7 µM; also: % is scaled to controls: 0 for no effect and ±100 for the full control effect; nearly all actives have a fitted effect of over 45% in size

CCOC(=O)[C@H](CCc1ccccc1)N[C@@H](C)C(=O)N1C(=O)N(C)C[C@H]1C(=O)O
inactive: activation [1] 12.6% and 0.333% | Potency [2] | Potency [3] | Potency [4] | Potency [5] | Potency [6] | Potency [7] | Potency [8]

C=C1CC23CC1CCC2C12OC(=O)C(C)(CCC1O)C2C3C(=O)O (stereo not given)
inactive: activation [1] 21.4% | Potency [2] | Potency [3] | Potency [4] | Potency [6]

COc1cc(/C=C/c2cc(O)cc(O[C@@H]3O[C@H](CO)[C@@H](O)[C@H](O)[C@H]3O)c2)ccc1O
inactive: activation [1] 7.63% | Potency [2] | Potency [3] | Potency [4] | Potency [6] | Potency [8]
active: Potency [7] 6.31 µM

C=C(C)C(=O)O[C@H]1[C@H]2C(=C)C(=O)O[C@@H]2/C=C(\CO)CC/C=C(/C=O)[C@@H]1O
inactive: activation [1] -6.11% | Potency [2] | Potency [3] | Potency [4] | Potency [6]

CSC(=O)OCC1=C[C@@H]2OC(=O)C3=CO[C@@H](O[C@@H]4O[C@H](CO)[C@@H](O)[C@H](O)[C@H]4O)[C@H]1[C@@H]32
inactive: activation [1] -22.1% | Potency [2] | Potency [3] | Potency [4] | Potency [6] | Potency [8]

CC(C(=O)O)c1ccc2c(c1)CC(=O)c1ccccc1S2 (stereo not given)
inactive: activation [1] 0.619% and -1.69% and -1.43% | Potency [2] | Potency [3] | Potency [4] | Potency [5] | Potency [7] | Potency [8] | viability [9] 114% | Potency [10] | Potency [11] | Potency [12] | Potency [13] | Potency [14] | Potency [15]

CC1CCC23COC(=O)C2=CC(O)CC3C1(C)CCC1=CC(O)OC1=O (stereo not given)
inactive: activation [1] -3.82% | Potency [2] | Potency [3] | Potency [4] | Potency [6] | Potency [7]

CC(=O)OCC(=O)[C@@]1(O)[C@H](C)C[C@H]2[C@@H]3C=C(C)C4=Cc5c(cnn5-c5ccccc5)C[C@]4(C)[C@@H]3[C@@H](O)C[C@@]21C
inactive: activation [1] 2.08% | Potency [2] | Potency [3] | Potency [4] | Potency [6] | Potency [7] | Potency [8] | viability [9] 96.5% | Potency [10] | Potency [12] | Potency [13]

O=C1C(c2c(O)[nH]c3ccccc23)=Nc2ccccc21
inactive: activation [1] -10.6% and 17.7% | Potency [2] | Potency [3] | Potency [4] | Potency [5] | Potency [7] | Potency [8] | viability [9] 103% | Potency [10] | Potency [12] | Potency [13] | Potency [14] | Potency [15]

C=CC(=O)N1CCCN(c2cc(NCCC(=O)O)nc(-c3ccccn3)n2)CC1
inactive: activation [1] 9.67% | Potency [2] | Potency [3] | Potency [4] | Potency [5] | Potency [7]

S=C(c1ccc(-c2ccc(Cl)c(Cl)c2)o1)N1CCCCC1
inactive: activation [1] -7.64% | Potency [16] | Potency [7]
active: Potency [2] 2.83 µM | Potency [3] 12.7 µM | Potency [4] 22.4 µM | Potency [8] 5.04 µM

O=C(O)c1ccc(N2C(=O)/C(=C/c3ccc(-c4ccc([N+](=O)[O-])cc4)o3)C=C2c2ccccc2)cc1
inactive: activation [1] 24.3%
active: Potency [2] 1.59 µM | Potency [3] 11.3 µM | Potency [4] 3.98 µM | Potency [5] 20.1 µM | Potency [6] 5.65 µM | Potency [8] 3.18 µM

O=C(CCCCCCNC(=O)c1cnc(N(c2ccccc2)c2ccccc2)nc1)NO
active: Potency [9] 6.61 µM | Potency [10] 5.9 µM | Potency [11] 2.35 µM | Potency [12] 7.42 µM | Potency [13] 7.42 µM | Potency [14] 7.42 µM | Potency [15] 9.34 µM
inactive: activation [1] 7.34% | Potency [2] | Potency [3] | Potency [4] | Potency [5] | Potency [8]

Cc1nc2c(C#N)c[nH]n2c(=O)c1C(C)C
inactive: activation [1] 23.5% | Potency [2] | Potency [3] | Potency [4] | Potency [6] | Potency [7] | Potency [8]

COc1cc(/C=C/C(=O)OC[C@H]2O[C@@H](OC3OC=C(C(=O)O)C4C(O)CC(C)(O)C34)[C@H](O)[C@@H](O)[C@@H]2O)cc(OC)c1O (stereo not given in full)
inactive: activation [1] -12.2% | Potency [2] | Potency [3] | Potency [4] | Potency [6]

O=C(c1cccc(Cl)c1F)N1CCN(Cc2cccc(Nc3nccs3)n2)CC1
inactive: activation [1] 23.9% | Potency [2] | Potency [3] | Potency [4] | Potency [7]
active: Potency [5] 35.5 µM

CC1(C)[C@H](C(=O)O)N2C(=O)C[C@H]2S1(=O)=O
inactive: activation [1] -10% and -6.44% and -12.3% | Potency [2] | Potency [3] | Potency [4] | Potency [6] | Potency [7] | Potency [8]

CNC(=O)c1cc(Oc2ccc(NC(=O)c3cccc(C(F)(F)F)c3)cc2)ccn1
inactive: activation [1] 8.04% | Potency [2] | Potency [4] | Potency [6] | Potency [7] | Potency [8]
active: Potency [3] 6.34 µM
